# Measurements taken from PubChem BioAssay AID1159580 (chemical genetic matrix, 2015).
# “And” between values parts separate entries of the source, which are not always exact repeats. Equal values may be shown once. The campaign covered roughly 5,500 compounds. About 2,000 (36%) were called active. Roughly 18% stayed inconclusive and do not appear here. The list shows a part of the results. A number with no mark means an inactive call. Cut-off read from the data, not from the text of the source: active = normalized growth mostly below about 0.91 (no sharp cut-off); inconclusive = no clear call, values can overlap the other calls; inactive = mostly above about 0.92.
# Assay: chemical genetic growth profiling, strain panel (AID 1159580);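 note: tested at 20 µM; growth read once vehicle control cultures reached saturation at 30 °C; 1 = growth at the plate median or of vehicle wells; lower values mean less growth of the strain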
# Details: S. cerevisiae deletion strains, growth OD
smiles,measurement,setting,value
CC1[C@H](C)OC(=O)CC(O)CC(O)CC(O)CCC(O)C(O)C[C@]2(O)CC(O)C(C(=O)O)C(CC(OC3O[C@H](C)[C@@H](O)[C@H](N)[C@@H]3O)/C=C/C=C/C=C/C=C/CC/C=C/C=C/[C@H](C)[C@H]1O)O2 (stereo partly specified),normalized growth,"locus YAL013W, strain DEP1, active compounds read low",0.0554 (active)
same,normalized growth,"locus YAL021C, strain ccr4, active compounds read low",0.186 (active)
same,normalized growth,"locus YAL026C, strain drs2, active compounds read low",0.0661 (active)
same,normalized growth,"locus YAL030W, strain snc1, active compounds read low",0.824 (active)
same,normalized growth,"locus YBL061C, strain skt5, active compounds read low",0.931
same,normalized growth,"locus YBR009C, strain hhf1, active compounds read low",0.557 (active)
same,normalized growth,"locus YBR021W, strain FUR4, active compounds read low",0.369 (active)
same,normalized growth,"locus YBR023C, strain chs3, active compounds read low",0.918
same,normalized growth,"locus YBR171W, strain sec66, active compounds read low",0.0858 (active)
same,normalized growth,"locus YBR229C, strain ROT2, active compounds read low",0.206 (active)
same,normalized growth,"locus YBR279W, strain paf1, active compounds read low",0.982
same,normalized growth,"locus YCL011C, strain gbp2, active compounds read low",0.223 (active)
same,normalized growth,"locus YCL016C, strain dcc1, active compounds read low",0.971
same,normalized growth,"locus YCL029C, strain bik1, active compounds read low",0.425 (active)
same,normalized growth,"locus YCL069W, strain vba3, active compounds read low",0.849 (active)
same,normalized growth,"locus YCR088W, strain abp1, active compounds read low",0.0729 (active)
same,normalized growth,"locus YDL005C, strain med2, active compounds read low",0.953
same,normalized growth,"locus YDL035C, strain GPR1, active compounds read low",0.0678 (active)
same,normalized growth,"locus YDL040C, strain nat1, active compounds read low",0.995
same,normalized growth,"locus YDL074C, strain BRE1, active compounds read low",0.144 (active)
same,normalized growth,"locus YDL101C, strain DUN1, active compounds read low",0.188 (active)
same,normalized growth,"locus YDL134C, strain PPH21, active compounds read low",0.592 (active)
same,normalized growth,"locus YDL185W, strain tfp1, active compounds read low",0.0687 (active)
same,normalized growth,"locus YDL192W, strain arf1, active compounds read low",0.133 (active)
same,normalized growth,"locus YDR001C, strain nth1, active compounds read low",0.815 (active)
same,normalized growth,"locus YDR069C, strain doa4, active compounds read low",0.858 (active)
same,normalized growth,"locus YDR101C, strain arx1, active compounds read low",0.119 (active)
same,normalized growth,"locus YDR137W, strain rgp1, active compounds read low",0.914
same,normalized growth,"locus YDR150W, strain NUM1, active compounds read low",0.0676 (active)
same,normalized growth,"locus YDR159W, strain sac3, active compounds read low",1.04
same,normalized growth,"locus YDR162C, strain NBP2, active compounds read low",0.0472 (active)
same,normalized growth,"locus YDR195W, strain ref2",0.466 (active)
same,normalized growth,"locus YDR297W, strain sur2, active compounds read low",0.828 (active)
same,normalized growth,"locus YDR318W, strain mcm21, active compounds read low",0.194 (active)
same,normalized growth,"locus YDR334W, strain swr1, active compounds read low",0.415 (active)
same,normalized growth,"locus YDR335W, strain msn5, active compounds read low",0.904 (active)
same,normalized growth,"locus YDR388W, active compounds read low",0.0675 (active)
same,normalized growth,"locus YDR392W, strain spt3, active compounds read low",1.11
same,normalized growth,"locus YDR502C, strain sam2, active compounds read low",0.0781 (active)
same,normalized growth,"locus YEL003W, strain gim4, active compounds read low",0.154 (active)
same,normalized growth,"locus YEL037C, strain rad23, active compounds read low",0.723 (active)
same,normalized growth,"locus YEL061C, strain CIN8 (second series), active compounds read low",0.815 (active)
same,normalized growth,"locus YEL061C, strain CIN8, active compounds read low",0.0554 (active)
same,normalized growth,"locus YER015W, strain faa2, active compounds read low",0.822 (active)
same,normalized growth,"locus YER016W, strain bim1, active compounds read low",0.961
same,normalized growth,"locus YER110C, active compounds read low",0.188 (active)
same,normalized growth,"locus YER111C, strain swi4, active compounds read low",0.959
same,normalized growth,"locus YER155C, strain BEM2 (second series), active compounds read low",0.633 (active)
same,normalized growth,"locus YER155C, strain BEM2, active compounds read low",0.122 (active)
same,normalized growth,"locus YER167W, strain BCK2, active compounds read low",0.0855 (active)
same,normalized growth,"locus YFR010W, strain ubp6, active compounds read low",0.137 (active)
same,normalized growth,"locus YGL078C, strain dbp3, active compounds read low",0.0582 (active)
same,normalized growth,"locus YGL086W, strain mad1, active compounds read low",0.124 (active)
same,normalized growth,"locus YGL167C, strain pmr1, active compounds read low",0.996
same,normalized growth,"locus YGL173C, strain kem1, active compounds read low",0.799 (active)
same,normalized growth,"locus YGL227W, strain vid30, active compounds read low",0.061 (active)
same,normalized growth,"locus YGL240W, strain doc1, active compounds read low",0.537 (active)
same,normalized growth,"locus YGL248W, strain PDE1, active compounds read low",0.646 (active)
same,normalized growth,"locus YGL253W, strain hxk2, active compounds read low",0.44 (active)
same,normalized growth,"locus YGR078C, strain PAC10, active compounds read low",0.0638 (active)
same,normalized growth,"locus YGR135W, strain pre9, active compounds read low",0.0907 (active)
same,normalized growth,"locus YGR229C, strain SMI1, active compounds read low",0.0609 (active)
same,normalized growth,"locus YGR252W, strain gcn5, active compounds read low",0.385 (active)
same,normalized growth,"locus YHR013C, strain ard1, active compounds read low",1.35 [resistant] (active)
same,normalized growth,"locus YHR027C, strain rpn1, active compounds read low",0.77 (active)
same,normalized growth,"locus YHR030C, strain SLT2, active compounds read low",0.179 (active) and 0.0985 (active)
same,normalized growth,"locus YHR079C, strain IRE1 (second series), active compounds read low",0.312 (active)
same,normalized growth,"locus YHR079C, strain IRE1, active compounds read low",0.102 (active)
same,normalized growth,"locus YHR094C, strain hxt1, active compounds read low",0.302 (active)
same,normalized growth,"locus YHR129C, strain ARP1, active compounds read low",0.129 (active)
same,normalized growth,"locus YHR142W, strain chs7, active compounds read low",0.658 (active)
same,normalized growth,"locus YHR200W, strain rpn10, active compounds read low",0.0755 (active)
same,normalized growth,"locus YIL066C, strain RNR3, active compounds read low",0.51 (active)
same,normalized growth,"locus YIL073C, strain SPO22, active compounds read low",0.987
same,normalized growth,"locus YIL125W, strain kgd1, active compounds read low",0.0583 (active)
same,normalized growth,"locus YIR030C, strain dcg1, active compounds read low",0.182 (active)
same,normalized growth,"locus YJL092W, strain hpr5, active compounds read low",0.402 (active)
same,normalized growth,"locus YJL095W, strain BCK1 (second series), active compounds read low",0.994
same,normalized growth,"locus YJL095W, strain BCK1, active compounds read low",0.567 (active) and 0.099 (active)
same,normalized growth,"locus YJL115W, strain asf1, active compounds read low",0.887 (active)
same,normalized growth,"locus YJL129C, strain trk1, active compounds read low",1.2 [resistant] (active)
same,normalized growth,"locus YJL134W, strain LCB3, active compounds read low",0.372 (active)
same,normalized growth,"locus YJL154C, strain vps35, active compounds read low",0.985
same,normalized growth,"locus YJL164C, strain tpk1, active compounds read low",0.775 (active)
same,normalized growth,"locus YJL166W, strain qcr8, active compounds read low",0.789 (active)
same,normalized growth,"locus YJL168C, strain set2, active compounds read low",0.199 (active)
same,normalized growth,"locus YJL187C, strain SWE1 (second series), active compounds read low",0.168 (active)
same,normalized growth,"locus YJL187C, strain SWE1, active compounds read low",0.846 (active)
same,normalized growth,"locus YJR043C, strain POL32, active compounds read low",0.0611 (active)
same,normalized growth,"locus YJR066W, strain TOR1, active compounds read low",0.0213 (active)
same,normalized growth,"locus YJR075W, strain HOC1, active compounds read low",0.0672 (active)
